Measured values as given in PubChem BioAssay.
Inconclusive results are not listed. Activity calls are given as the source filed them.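 Rule for the calls, unless noted: active = binding below the plate cutoff, the plate median minus 3 SD, with a reading above zero; inconclusive = below the plate cutoff but reading exactly zero; inactive = the rest.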

Tests used:
[1] = yeast TOR pathway RPL19A-GFP modulators, primary screen, cell-based, S. cerevisiae, multiplex flow cytometry (AID 1862; in the data active = percent of DMSO control GFP below about 86%;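 note: lower values mimic rapamycin by blocking the RPL19A rise seen in DMSO cells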); conditions: S. cerevisiae RPL19A-GFP strain, flow cytometry fluorescence, 3 h; at 10 µM; stronger effect = lower value
[2] = modulators of MEP2-GFP levels in yeast, primary screen, S. cerevisiae, multiplex flow cytometry (AID 1867;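 active = GFP response, as percent of the DMSO control, above the screen-wide mean plus 3 SD, about 139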;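 note: median GFP channel fluorescence of barcode-gated MEP2-GFP cells measured by flow cytometry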); conditions: S. cerevisiae MEP2-GFP strain, 3 h, at 10 µM, stronger effect = higher value, 100% means same as DMSO wells
[3] = modulators of CIT2-GFP expression in yeast, primary screen, S. cerevisiae, GFP fusion, multiplex flow cytometry (AID 1870;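 active = percent response above a set limit, the screen-wide mean plus 3 SD, cut at about 130% in these data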;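 note: barcoded CIT2-GFP strain pooled with four other GFP strains with rapamycin as positive control; median GFP fluorescence per well over plate mean of DMSO wells so 100% = DMSO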); conditions: 3 h, at 10 µM, stronger effect = higher value
[4] = modulators of LAP4-GFP expression in yeast, primary screen, S. cerevisiae, multiplex flow cytometry (AID 1873;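 active = GFP signal, as percent of the solvent control, above the screen mean plus 3 SD, about 149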); conditions: 3 h, at 10 µM, stronger effect = higher value
[5] = modulators of AGP1-GFP expression in yeast TOR pathway, primary screen, cell-based, multiplex flow cytometry, S. cerevisiae (AID 1887;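 active = GFP signal above the screen-wide mean plus 3 SD, that is over about 124.5% of the solvent control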;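 note: AGP1-GFP fusion strain of S. cerevisiae within a five-strain barcoded multiplex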); conditions: 3 h, at 10 µM, stronger effect = higher value
[6] = RPL19A-GFP modulators, yeast TOR pathway, confirmation, cell-based, S. cerevisiae, flow cytometry, cherry picks, mother/daughter gates (AID 2270;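 active = GFP response below 50% of the DMSO control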); conditions: S. cerevisiae RPL19A-GFP strain, 3 h, at 10 µM, stronger effect = lower value, 100 = same GFP as DMSO wells
[7] = LAP4-GFP expression modulators in yeast, confirmation, cell-based, cherry picks, flow cytometry, mother/daughter gates (AID 2271;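 active = GFP response above 150% of the DMSO control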;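 note: ratio of sample to DMSO plate mean so 100% equals DMSO level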); conditions: S. cerevisiae LAP4-GFP strain, 3 h, at 10 µM, stronger effect = higher value, 100 means same as DMSO control
[8] = modulators of MEP2-GFP levels in yeast, confirmation, S. cerevisiae, flow cytometry GFP, cherry picks (AID 2272;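 active = GFP response above 150% of the DMSO control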;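 note: ratio of well signal to plate DMSO mean so 100% equals DMSO level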); conditions: S. cerevisiae MEP2-GFP strain, 3 h, at 10 µM, stronger effect = higher value
[9] = modulators of CIT2-GFP expression in yeast, confirmation, S. cerevisiae, GFP fusion, cherry picks, mother/daughter gates (AID 2274;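 active = GFP response above 150% of the DMSO level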); conditions: S. cerevisiae CIT2-GFP strain, flow cytometry, 3 h, at 10 µM, stronger effect = higher value
[10] = inhibitors of CD8+ T cell-vesicle binding, pilot screen, LFA-1/ICAM-1 modulator project, MLPCN validation set, flow cytometry (AID 2523;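 active = response below a set limit, under 55% cells CD8-positive and vesicle-bound, and CD8 cells' 90th-percentile brightness under 279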;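 for vesicle binding response: mean PE anti-B7-1 fluorescence of CD8+ cells relative to row control; 100% = QL9-loaded vesicles with DMSO vehicle in the same plate row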); conditions: 2C mouse CD8+ T cells, at 7 µM, stronger effect = lower value; double positive events: measured here: CD8+/vesicle+ event percentage
[11] = target: Integrin beta-1 (Homo sapiens) + Integrin alpha-4 (Homo sapiens) (UniProt P13612+P05556); assay: inhibition of HUTS-21 binding to VLA-4, pilot screen, VLA-4 allosteric modulator project, U937 cells, HUTS-21 mAb, flow cytometry, validation set (AID 2674;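 active = inhibition above 50%, about 3 SD of the validation set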;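 note: antibody binding induced by the VLA-4 ligand LDV present at three times its Kd; 0% = LDV ligand with antibody and no compound and 100% = antibody without LDV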); conditions: HUTS-21 LIBS mAb binding, at 6.7 µM, stronger effect = higher value, binding induced by LDV ligand
Integrin beta-1 (Homo sapiens) + Integrin alpha-4 (Homo sapiens), sequence (P05556 whole entry, looked up): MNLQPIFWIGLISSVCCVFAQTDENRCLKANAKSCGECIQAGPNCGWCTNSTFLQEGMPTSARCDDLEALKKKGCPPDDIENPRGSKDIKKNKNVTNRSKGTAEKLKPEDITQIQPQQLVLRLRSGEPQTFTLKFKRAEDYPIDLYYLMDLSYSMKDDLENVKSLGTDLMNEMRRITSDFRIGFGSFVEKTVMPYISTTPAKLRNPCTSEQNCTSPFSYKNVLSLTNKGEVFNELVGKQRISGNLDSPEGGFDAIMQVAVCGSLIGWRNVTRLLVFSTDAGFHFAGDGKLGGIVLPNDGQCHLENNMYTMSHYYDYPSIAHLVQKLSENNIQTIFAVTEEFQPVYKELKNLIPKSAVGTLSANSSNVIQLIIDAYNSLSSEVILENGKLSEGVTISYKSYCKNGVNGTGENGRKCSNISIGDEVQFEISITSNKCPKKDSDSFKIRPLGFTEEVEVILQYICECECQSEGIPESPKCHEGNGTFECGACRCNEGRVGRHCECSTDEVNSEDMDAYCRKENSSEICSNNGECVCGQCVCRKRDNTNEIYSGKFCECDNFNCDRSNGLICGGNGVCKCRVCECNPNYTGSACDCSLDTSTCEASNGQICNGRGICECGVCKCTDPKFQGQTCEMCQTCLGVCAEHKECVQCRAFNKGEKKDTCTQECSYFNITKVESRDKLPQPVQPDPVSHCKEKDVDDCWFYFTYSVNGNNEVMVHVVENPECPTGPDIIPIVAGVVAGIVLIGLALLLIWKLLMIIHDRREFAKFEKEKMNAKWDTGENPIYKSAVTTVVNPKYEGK
Integrin beta-1 (Homo sapiens) + Integrin alpha-4 (Homo sapiens), sequence (P13612 whole entry, looked up): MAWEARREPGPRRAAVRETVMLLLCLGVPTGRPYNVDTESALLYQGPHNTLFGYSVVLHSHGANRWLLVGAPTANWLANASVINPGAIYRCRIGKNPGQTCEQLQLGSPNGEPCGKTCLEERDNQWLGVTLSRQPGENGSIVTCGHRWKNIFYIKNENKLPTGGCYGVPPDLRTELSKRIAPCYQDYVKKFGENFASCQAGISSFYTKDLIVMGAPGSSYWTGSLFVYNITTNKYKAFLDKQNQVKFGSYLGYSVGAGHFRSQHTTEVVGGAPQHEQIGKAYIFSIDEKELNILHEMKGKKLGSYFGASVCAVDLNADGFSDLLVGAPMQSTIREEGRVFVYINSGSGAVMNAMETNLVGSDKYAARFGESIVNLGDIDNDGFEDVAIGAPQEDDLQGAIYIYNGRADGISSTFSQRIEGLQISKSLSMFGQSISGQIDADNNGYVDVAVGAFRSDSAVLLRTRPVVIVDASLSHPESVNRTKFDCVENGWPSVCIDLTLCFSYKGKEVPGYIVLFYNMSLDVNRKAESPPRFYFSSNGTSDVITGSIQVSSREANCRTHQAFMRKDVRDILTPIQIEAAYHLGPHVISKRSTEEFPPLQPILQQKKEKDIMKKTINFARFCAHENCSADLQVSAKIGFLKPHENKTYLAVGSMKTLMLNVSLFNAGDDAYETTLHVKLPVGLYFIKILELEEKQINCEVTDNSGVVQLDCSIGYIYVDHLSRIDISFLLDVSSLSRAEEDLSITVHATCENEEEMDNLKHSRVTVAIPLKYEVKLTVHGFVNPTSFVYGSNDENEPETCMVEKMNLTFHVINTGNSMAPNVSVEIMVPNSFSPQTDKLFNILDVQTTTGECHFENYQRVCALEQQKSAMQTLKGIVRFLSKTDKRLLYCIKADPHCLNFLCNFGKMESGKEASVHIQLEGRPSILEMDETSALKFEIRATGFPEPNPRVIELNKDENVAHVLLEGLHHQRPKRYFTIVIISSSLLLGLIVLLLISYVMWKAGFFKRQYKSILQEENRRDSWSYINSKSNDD

[12] = superoxide lowering in aged yeast cells, pilot screen, validation compound set (AID 2706;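 active = superoxide response below 65% of plate, a cut near 3 SD across the whole screen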;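 note: yeast exposed to compound for one week at 30 degrees C before staining; 100% = mean of all compound wells on the same plate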); conditions: S. cerevisiae aging, superoxide DHE fluorescence; at 10 µM; stronger effect = lower value
[13] = target: Beta-adrenergic receptor kinase 1 (Homo sapiens) (UniProt P25098); assay: GRK2 binders displacing RNA aptamer, biochemical, validation, human GRK2, bead flow cytometry (AID 488806;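 active = aptamer binding inhibition above 30%, about 3 SD of noise from non-fluorescent compounds; inactive = inhibition at or below 30%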); conditions: bead-bound GRK2, FAM-aptamer displacement, at 10 µM, stronger effect = higher value
Beta-adrenergic receptor kinase 1 (Homo sapiens), sequence (P25098 whole entry, looked up): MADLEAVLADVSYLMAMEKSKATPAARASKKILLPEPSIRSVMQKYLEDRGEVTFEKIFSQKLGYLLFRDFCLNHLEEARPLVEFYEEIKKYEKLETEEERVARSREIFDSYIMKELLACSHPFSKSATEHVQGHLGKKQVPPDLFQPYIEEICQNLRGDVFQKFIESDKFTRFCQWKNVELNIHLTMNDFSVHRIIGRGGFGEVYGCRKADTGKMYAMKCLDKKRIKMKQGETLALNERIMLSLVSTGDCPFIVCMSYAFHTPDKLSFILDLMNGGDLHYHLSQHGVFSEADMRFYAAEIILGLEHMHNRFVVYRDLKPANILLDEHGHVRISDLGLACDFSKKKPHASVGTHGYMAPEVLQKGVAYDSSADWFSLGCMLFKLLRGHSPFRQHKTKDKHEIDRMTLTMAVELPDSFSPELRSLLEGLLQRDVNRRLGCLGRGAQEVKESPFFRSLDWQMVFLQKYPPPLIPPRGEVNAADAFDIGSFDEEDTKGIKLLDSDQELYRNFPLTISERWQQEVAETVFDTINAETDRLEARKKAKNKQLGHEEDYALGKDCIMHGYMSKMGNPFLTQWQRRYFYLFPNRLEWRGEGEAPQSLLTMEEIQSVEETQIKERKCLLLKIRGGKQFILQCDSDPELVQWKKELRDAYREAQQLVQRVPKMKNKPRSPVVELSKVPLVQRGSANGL

[14] = target: Beta-2 adrenergic receptor (Homo sapiens) (UniProt P07550); assay: beta2AR agonists driving receptor internalization, pilot screen, cell-based, FAP fluorogen, flow cytometry, validation set (AID 504459;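 active = percent response above 42, roughly 3 SD of non-fluorescent test compounds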;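 note: agonist-driven loss of surface beta2AR via internalization measured by FAP dye flow cytometry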); conditions: Am2.2-beta2AR cells, FAP surface receptor flow cytometry; at 10 µM; stronger effect = higher value
Beta-2 adrenergic receptor (Homo sapiens), sequence (P07550 whole entry, looked up): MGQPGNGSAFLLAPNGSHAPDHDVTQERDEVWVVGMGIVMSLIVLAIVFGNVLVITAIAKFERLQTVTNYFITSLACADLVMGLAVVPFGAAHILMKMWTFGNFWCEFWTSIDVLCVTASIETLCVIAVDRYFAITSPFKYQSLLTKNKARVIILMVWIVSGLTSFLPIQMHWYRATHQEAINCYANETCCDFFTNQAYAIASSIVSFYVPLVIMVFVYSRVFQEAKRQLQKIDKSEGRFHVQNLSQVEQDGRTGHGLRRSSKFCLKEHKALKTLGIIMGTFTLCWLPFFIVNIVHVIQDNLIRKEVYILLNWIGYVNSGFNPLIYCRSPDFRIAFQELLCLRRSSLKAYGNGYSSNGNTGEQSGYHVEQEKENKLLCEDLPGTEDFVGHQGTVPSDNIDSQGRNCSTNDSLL

[15] = target: AP-2 complex subunit beta (Homo sapiens) (UniProt P63010); assay: inhibitors of arrestin peptide binding to AP2, pilot screen, biochemical, validation set, GST-AP2 beads, flow cytometry (AID 504541;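 active = inhibition above 54%, about 3 SD of non-fluorescent compounds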;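 note: AP2 carries R879A mutation and is captured from E. coli lysate; bead-bound FITC arrestin peptide fluorescence measuring arrestin peptide binding to AP2; 0% = DMSO wells and 100% = excess unlabeled arrestin peptide control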); conditions: FITC arrestin peptide, at 10 µM, stronger effect = higher value, AP2 beta2 appendage fragment, R879A mutant
AP-2 complex subunit beta (Homo sapiens), sequence (P63010 whole entry, looked up, the tested form may be a part, one chain of several): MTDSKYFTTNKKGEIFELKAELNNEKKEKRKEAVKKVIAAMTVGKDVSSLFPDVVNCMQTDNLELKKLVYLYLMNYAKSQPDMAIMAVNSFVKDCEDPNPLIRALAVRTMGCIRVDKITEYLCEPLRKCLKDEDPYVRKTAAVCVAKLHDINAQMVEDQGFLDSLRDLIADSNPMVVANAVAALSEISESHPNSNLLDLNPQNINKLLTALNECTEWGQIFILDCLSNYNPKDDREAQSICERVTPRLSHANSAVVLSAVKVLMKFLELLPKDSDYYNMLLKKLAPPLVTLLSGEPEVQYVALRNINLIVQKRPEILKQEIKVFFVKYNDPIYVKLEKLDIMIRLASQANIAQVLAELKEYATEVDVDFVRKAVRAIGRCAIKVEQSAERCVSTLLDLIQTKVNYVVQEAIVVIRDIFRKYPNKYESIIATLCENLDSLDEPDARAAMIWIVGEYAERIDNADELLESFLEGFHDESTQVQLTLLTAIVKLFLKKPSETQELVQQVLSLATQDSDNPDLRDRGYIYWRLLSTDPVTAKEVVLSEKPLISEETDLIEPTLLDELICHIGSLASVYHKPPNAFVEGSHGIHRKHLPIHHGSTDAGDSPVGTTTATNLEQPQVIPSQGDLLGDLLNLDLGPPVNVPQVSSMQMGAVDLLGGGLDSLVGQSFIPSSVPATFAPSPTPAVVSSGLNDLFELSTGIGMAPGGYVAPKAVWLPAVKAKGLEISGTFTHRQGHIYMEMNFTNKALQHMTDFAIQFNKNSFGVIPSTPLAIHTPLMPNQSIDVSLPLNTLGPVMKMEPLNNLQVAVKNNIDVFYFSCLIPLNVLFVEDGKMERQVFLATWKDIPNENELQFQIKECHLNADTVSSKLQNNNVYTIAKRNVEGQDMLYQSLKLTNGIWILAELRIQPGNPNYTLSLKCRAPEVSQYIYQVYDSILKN

[16] = yeast V-ATPase proton transport modulators, S. cerevisiae, pHLuorin, HTS validation (AID 504600; in the data active = response above about 15%;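 note: plate controls were DMSO for no effect and reference compound for full effect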); conditions: S. cerevisiae pHLuorin cytosolic pH, at 10 µM, stronger effect = higher value
[17] = test system: anti-desmoglein-3 scFv antibody binding to human DSG3; assay: inhibitors of anti-DSG3 scFv binding to DSG3, pilot screen, biochemical, validation compound set, bead-based, flow cytometry (AID 588368); conditions: Protein G beads, DSG3-Fc, scFv-GFP binding, at 10 µM, stronger effect = lower value;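 note: signal is the median channel fluorescence of bead-bound GFP antibody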
[18] = target: ATP-binding cassette sub-family B member 6 (Homo sapiens) (UniProt Q9NP58); assay: ABCB6 transporter inhibitors, pilot screen, K562-ABCB6 cells, flow cytometry, validation set (AID 588550;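 active = inhibition above the screen-wide mean plus 3 SD, about 51%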;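 note: 0% = DMSO wells and 100% = benzethonium chloride 70 µM positive control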); conditions: K562-ABCB6 porphyrin accumulation, 1 h, at 10 µM, stronger effect = higher value
ATP-binding cassette sub-family B member 6 (Homo sapiens), sequence (Q9NP58 whole entry, looked up): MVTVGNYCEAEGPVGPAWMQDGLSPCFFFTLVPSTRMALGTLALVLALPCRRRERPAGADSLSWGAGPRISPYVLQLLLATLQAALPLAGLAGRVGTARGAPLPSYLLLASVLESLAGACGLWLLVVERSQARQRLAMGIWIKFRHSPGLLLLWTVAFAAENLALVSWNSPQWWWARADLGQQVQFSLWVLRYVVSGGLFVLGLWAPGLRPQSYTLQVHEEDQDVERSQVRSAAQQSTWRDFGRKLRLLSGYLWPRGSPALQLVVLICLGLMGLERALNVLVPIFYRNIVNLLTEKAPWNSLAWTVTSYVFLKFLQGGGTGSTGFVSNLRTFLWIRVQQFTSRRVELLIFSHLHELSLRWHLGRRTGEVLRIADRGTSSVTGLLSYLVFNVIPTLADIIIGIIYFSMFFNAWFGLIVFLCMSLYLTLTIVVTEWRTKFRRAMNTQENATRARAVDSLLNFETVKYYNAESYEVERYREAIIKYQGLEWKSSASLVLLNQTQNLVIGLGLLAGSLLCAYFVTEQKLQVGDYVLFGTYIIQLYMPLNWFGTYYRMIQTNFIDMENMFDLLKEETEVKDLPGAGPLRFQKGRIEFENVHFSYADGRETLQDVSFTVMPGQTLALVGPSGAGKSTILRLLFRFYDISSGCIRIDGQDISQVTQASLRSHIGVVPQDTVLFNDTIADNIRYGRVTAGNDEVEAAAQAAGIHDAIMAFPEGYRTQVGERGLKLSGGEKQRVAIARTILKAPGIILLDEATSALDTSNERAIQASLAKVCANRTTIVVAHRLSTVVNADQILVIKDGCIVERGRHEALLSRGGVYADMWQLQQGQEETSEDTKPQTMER

[19] = promoters of myeloid differentiation in arrested cells, primary screen, cell-based, GFP/MAC1 double positive, flow cytometry, validation set (AID 588685;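 active = differentiation response of at least 50%, scaled between solvent and reference control, from cells with both markers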;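 note: compound exposure lasts four days before antibody staining and flow analysis; 0% = DMSO wells and 100% = 5 µM fulvestrant positive control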); conditions: ER-HoxA9 marrow cells, stronger effect = higher value, normalized: vehicle 0, fulvestrant 100
[20] = inhibitors of fungal efflux pumps CDR1, CDR2, MDR1, pilot screen, validation compound set, multiplex, phenotypic (AID 588506;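 active = efflux inhibition above 0.42, the validation set average plus 4 SD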;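 note: Nile Red retained in cells so higher fluorescence means more efflux inhibition; 0 = negative control wells and 1 = enniatin B 25 µM full block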); conditions: S. cerevisiae pump-expressing triplex, Nile Red efflux flow cytometry; at 10 µM; stronger effect = higher value; the pumps come from Candida albicans
[21] = measured here: daughter cell gate
[22] = measured here: mother cell gate

CNCCC(Oc1ccc(C(F)(F)F)cc1)c1ccccc1 (centres undefined)
101%: GFP response relative to DMSO ([7]; measured here: mother cell gate response)
93.4%: GFP response, % of DMSO [9, 22]
99.1%: GFP response vs DMSO [6, 22]
94.8%: GFP response, % of DMSO [9, 21]
inactive: percent of DMSO control GFP [1] 89.8% | percent response of DMSO control [3] 107% | GFP response vs DMSO [4] 83.1% | GFP response, % of DMSO [5] 90.3% | GFP response vs DMSO [6] 98.4% | GFP response relative to DMSO [7] 97.4% | GFP response vs DMSO [8] 102% | GFP response, % of DMSO [9] 93.9% | vesicle binding response [10] 142% | inhibition [11] 6.46% | superoxide response (% of plate) [12] 85.8% | aptamer binding inhibition [13] 0% | response [14] 16.8% | inhibition [15] 13.5% | response [16] 1.16% | binding (% of control) [17] 94.1% | inhibition [18] 6% | differentiation response [19] -1.64%
95.6%: GFP response relative to DMSO ([7]; measured here: daughter cell gate response)
58%: double positive events [10]
active: GFP response vs DMSO [2] 141%
97%: GFP response vs DMSO [6, 21]

NCc1ccccc1COc1ccccc1
62.7%: double positive events [10]
active: inhibition [15] 57%
inactive: percent of DMSO control GFP [1] 105% | GFP response vs DMSO [2] 109% | percent response of DMSO control [3] 102% | GFP response vs DMSO [4] 117% | GFP response, % of DMSO [5] 111% | vesicle binding response [10] 179% | inhibition [11] 2.3% | superoxide response (% of plate) [12] 96.7% | aptamer binding inhibition [13] 0% | response [14] 4.62% | response [16] -3.28% | binding (% of control) [17] 98% | efflux inhibition (fraction of control) [20] 0.05 | inhibition [18] 6% | differentiation response [19] -15.2%

CCCCN1C[C@H](O)[C@@H](O)[C@H](O)[C@H]1CO
64.9%: double positive events [10]
inactive: percent of DMSO control GFP [1] 102% | GFP response vs DMSO [2] 99.6% | percent response of DMSO control [3] 95.7% | GFP response vs DMSO [4] 103% | GFP response, % of DMSO [5] 113% | vesicle binding response [10] 203% | inhibition [11] 13.4% | superoxide response (% of plate) [12] 104% | aptamer binding inhibition [13] 5% | response [14] -17% | inhibition [15] -12.1% | response [16] 5.64% | binding (% of control) [17] 104% | efflux inhibition (fraction of control) [20] -0.04 | inhibition [18] 0% | differentiation response [19] 0.92%

Cc1cc(O)c(C(=O)Cc2csc(C)n2)c(O)c1
56.7%: double positive events [10]
active: efflux inhibition (fraction of control) [20] 0.46
inactive: percent of DMSO control GFP [1] 102% | GFP response vs DMSO [2] 109% | percent response of DMSO control [3] 98.2% | GFP response vs DMSO [4] 112% | GFP response, % of DMSO [5] 96.1% | vesicle binding response [10] 15.7% | inhibition [11] 1.12% | superoxide response (% of plate) [12] 104% | aptamer binding inhibition [13] 5% | response [14] 2.72% | inhibition [15] 6.62% | response [16] -0.65% | binding (% of control) [17] 99.5% | inhibition [18] 2% | differentiation response [19] 6.49%

C=CCNc1nc2c(c(=O)n(C)c(=O)n2C)n1CC(=C)C
inactive: percent of DMSO control GFP [1] 101% | GFP response vs DMSO [2] 101% | percent response of DMSO control [3] 101% | GFP response vs DMSO [4] 91.6% | GFP response, % of DMSO [5] 103% | vesicle binding response [10] 176% | inhibition [11] -16.1% | superoxide response (% of plate) [12] 103% | aptamer binding inhibition [13] 3% | response [14] -5.19% | inhibition [15] 8.24% | response [16] -4.28% | binding (% of control) [17] 104% | efflux inhibition (fraction of control) [20] -0.38 | inhibition [18] 3% | differentiation response [19] -1.88%
63.3%: double positive events [10]

CC(=O)OCC(=O)[C@@]1(O)CC[C@H]2[C@@H]3CCC4=CC(=O)C=C[C@]4(C)[C@H]3[C@@H](O)C[C@@]21C
inactive: percent of DMSO control GFP [1] 90.2% | GFP response vs DMSO [2] 132% | percent response of DMSO control [3] 99.2% | GFP response vs DMSO [4] 101% | GFP response, % of DMSO [5] 103% | vesicle binding response [10] 161% | inhibition [11] 9.37% | superoxide response (% of plate) [12] 97% | aptamer binding inhibition [13] 1% | response [14] 4% | inhibition [15] 8.75% | response [16] -0.94% | binding (% of control) [17] 98.1% | efflux inhibition (fraction of control) [20] -0.09 | inhibition [18] 9% | differentiation response [19] 5.73%
66.4%: double positive events [10]

COc1ccc(C(=O)c2oc3ccc(Br)cc3c2NC(C)=O)cc1
61.7%: double positive events [10]
inactive: percent of DMSO control GFP [1] 90.9% | GFP response vs DMSO [2] 122% | percent response of DMSO control [3] 112% | GFP response vs DMSO [4] 82% | GFP response, % of DMSO [5] 97.5% | vesicle binding response [10] 140% | inhibition [11] 4.52% | superoxide response (% of plate) [12] 104% | aptamer binding inhibition [13] 1% | response [14] -11.6% | inhibition [15] 3.03% | response [16] 3.34% | binding (% of control) [17] 96.9% | efflux inhibition (fraction of control) [20] -0.02 | inhibition [18] 8% | differentiation response [19] -0.82%

Cc1cc(=O)oc2c(CN(C)Cc3ccccc3)c(O)ccc12
inactive: percent of DMSO control GFP [1] 100% | GFP response vs DMSO [2] 106% | percent response of DMSO control [3] 105% | GFP response vs DMSO [4] 94.7% | GFP response, % of DMSO [5] 96.2% | vesicle binding response [10] 434% | inhibition [11] 12% | superoxide response (% of plate) [12] 97.6% | aptamer binding inhibition [13] 3% | response [14] 0.85% | inhibition [15] -2.59% | response [16] 1.53% | binding (% of control) [17] 97.4% | efflux inhibition (fraction of control) [20] 0.11 | inhibition [18] 10% | differentiation response [19] 0.24%
62.4%: double positive events [10]

CC1(C)Cc2ccccc2-c2nc(-c3ccccc3)oc(=O)c21
63.3%: double positive events [10]
inactive: percent of DMSO control GFP [1] 102% | GFP response vs DMSO [2] 94.7% | percent response of DMSO control [3] 96.4% | GFP response vs DMSO [4] 107% | GFP response, % of DMSO [5] 112% | vesicle binding response [10] 149% | inhibition [11] 2.29% | superoxide response (% of plate) [12] 89.6% | aptamer binding inhibition [13] 4% | response [14] -10.1% | inhibition [15] -10.6% | response [16] -7.89% | binding (% of control) [17] 98.8% | efflux inhibition (fraction of control) [20] 0.08 | inhibition [18] 7% | differentiation response [19] -0.06%

CSCC[C@H](NC(=O)NC1CCCC1)C(=O)O
inactive: percent of DMSO control GFP [1] 89.8% | GFP response vs DMSO [2] 113% | percent response of DMSO control [3] 99.2% | GFP response vs DMSO [4] 75.4% | GFP response, % of DMSO [5] 89.6% | vesicle binding response [10] 233% | inhibition [11] 8.4% | superoxide response (% of plate) [12] 113% | aptamer binding inhibition [13] 3% | response [14] -7.36% | inhibition [15] -9.17% | response [16] 1.23% | binding (% of control) [17] 101% | efflux inhibition (fraction of control) [20] 0.34 | inhibition [18] 13% | differentiation response [19] 0.82%
70.2%: double positive events [10]
